# Screens: PubChem BioAssay, National Center for Advancing Translational Sciences (NCATS)
# HT1080NT lethal: qHTS for induction of synthetic lethality in tumor cells producing 2HG: qHTS for the HT-1080-NT fibrosarcoma cell line | HT-1080-NT fibrosarcoma viability, CellTiter-Glo ATP luminescence, 48 h | Potency, µM (series often up to 46.1 µM), without a hit: top-dose activity, negative = less viability, hits mostly cytotoxic | 360,000 compounds, 1.6% hits | AID 686970, 2013;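 further: NT is the 2HG producing partner of a matched IDH1 knockdown line; 0% = DMSO-treated cells and -100% = media-only wells without cells; nearly all actives have a fitted effect of over 55% in size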
#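 Compounds were tested in concentration-response format on HT-1080-NT cells for 48 hours at 37 degrees C. Cell viability came from CellTiter-Glo luminescence; curves were classified by r2, response magnitude and activity.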
# SW480 rerep: A quantitative high throughput screen for small molecules that induce DNA re-replication in SW480 colon adenocarcinoma cells; SW480 DNA re-replication, Hoechst DNA content imaging, 48 h; Potency, µM (top dose mostly 46.1 µM), for the others: top-dose re-replication activation, most hits filed as activators; 340,000 compounds, 1.8% hits; AID 624297, 2012; further: % of control where 0% means no effect; nearly all actives have a fitted effect of over 55% in size
#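 Image-based read-out: total Hoechst fluorescence of nuclei (405 nm excitation, 500-530 nm emission), with hits raising the fraction of high-intensity nuclei. SW480 colon cells incubated 48 hr with compounds at 37 C.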
# KB-3-1 tox: qHTS assay for MDR1-selective chemotherapeutics: Primary screen using the parental adenocarcinoma cell KB-3-1. Potency, µM (series often up to 46.1 µM), usual class: cytotoxic. AID 1347075, 2019. 400,000 compounds, 1.4% hits. KB-3-1 viability, CellTiter-Glo ATP luminescence, 72 h; further: on the % scale 0 is the no-effect control and ±100 the full control effect; nearly all actives have a fitted effect of over 60% in size
#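 Screening of KB-3-1 cells (DMEM, 10% FBS, phenol-red free) ran from lowest to highest compound concentration; after 72 h at 37 °C viability was read luminescently and curves fitted.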
# HT1080 IDH1KD tx: qHTS for induction of synthetic lethality in tumor cells producing 2HG: qHTS for the HT-1080-IDH1KD cell line; 360,000 compounds, 2% hits; Potency, µM (top dose mostly 46.1 µM), for the others: top-dose activity, negative = toxicity, actives largely listed as cytotoxic; HT-1080 IDH1 knockdown viability, ATP luminescence, 48 h;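 further: 0% = DMSO wells and -100% = cell-free medium wells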
#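 In this qHTS, HT-1080 cells depleted of IDH1 are exposed for 48 h at 37 °C to compound titrations. Toxicity is scored from CellTiter-Glo luminescence, with DMSO as full viability and medium alone as none.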
# MCF10A rereplic: A quantitative high throughput screen for small molecules that induce DNA re-replication in MCF 10a normal breast cells | 350,000 compounds, 2.9% hits | MCF 10A DNA re-replication, Hoechst nuclear intensity, 48 h | Potency, µM (series often up to 46.1 µM), inactives show at the highest dose activity, positive = re-replication, usual class: activators; further: % of control where 0% means no effect; nearly all actives have a fitted effect of over 50% in size
# KB-V1 cytotox: qHTS assay for MDR1-selective chemotherapeutics: Primary screen using the drug-selected MDR subline cells KB-V1; AID 1347076, 2019; KB-V1 MDR cells viability, CellTiter-Glo, 72 h; 400,000 compounds, 3.4% hits; Potency, µM (series often up to 46.1 µM), hits mostly cytotoxic; further: on the % scale 0 is the no-effect control and ±100 the full control effect; nearly all actives have a fitted effect of over 60% in size
#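 KB-V1 MDR subline cells in DMEM (phenol-red free, 10% FBS) exposed to compounds in qHTS concentration series for 72 h at 37 degrees C. Viability read by CellTiter-Glo luminescence; concentration-effect curves fitted after normalization and correction.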
# * hit, by the source's call; i = inactive; u = inconclusive; x = no result shown; [ ] = another dose, or the depositor's remark. Hits are enriched below; roughly 8% of the tested compounds scored in any of these assays. The call rests on the fitted dose curve; in most records, active means well fitted curve in the direction sought with a large enough effect; inconclusive means small, poorly fitted or top-dose-only effect, or another doubt; inactive means no such curve, though single readings can be large; an effect the other way counts as inactive or inconclusive. Potency means the concentration at half of the fitted maximal effect.
SMILES,HT1080NT lethal,SW480 rerep,KB-3-1 tox,HT1080 IDH1KD tx,MCF10A rereplic,KB-V1 cytotox
Cc1ccc(C)c(Cn2nc(C)n3c(cc4cc(C)ccc43)c2=O)c1,x,x,i,x,x,i
O=C(Nc1ccc(Cl)cc1C(=O)NCCN1CCOCC1)c1ccc(Cl)cc1Cl,-10%,0%,i,-6%,1%,4.6µM*
COc1ccc(-n2nnnc2SCC(=O)c2ccc3c(c2)OCCO3)c(OC)c1,7%,2%,i,23%,-1%,9.2µM*
Cc1cc(SCc2ccc(Cl)cc2Cl)nc(=O)[nH]1,-10%,u,u,u,9.2µM*,i
Cc1ccc(C(=O)NC(=S)N2CC(C)OC(C)C2)cc1[N+](=O)[O-] (centres undefined),3.5µM*,u,i,2.8µM*,-2%,u
O=C(OCCN1C(=O)c2cccc3c(N4CCOCC4)ccc(c23)C1=O)c1ccc(Cl)cc1,u,u,i,2.3µM*,2%,i
COc1cc(-c2nc3cnccn3c2NC(C)(C)CC(C)(C)C)ccc1O,-5%,-3%,i,-12%,2%,i
COc1ccc(/C=C2\C(=O)NCC(=O)N2Cc2ccccc2)cc1,u,16µM*,u,u,u,u
CCCCNC(=O)C[C@@H]1C[C@@]2(C(=O)OCC)CCC=C2N(Cc2ccc3c(c2)OCO3)C1=O,6%,x,i,2%,x,i
CCOC(=O)c1c(C)c(C(=O)NCc2ccc3c(c2)OCO3)c(C)n1CC,0%,-2%,i,-5%,-3%,i
CCCCNC(=S)N/N=C/c1cccc(OCC)c1O,29%,-7%,i,9%,1%,i
CS(=O)(=O)Nc1ccc2c3c(cccc13)CC2,2%,-2%,i,-5%,-3%,i
O=c1[nH]c2cc([N+](=O)[O-])c([N+](=O)[O-])cc2[nH]c1=O,-10%,6.5µM*,i,1%,0%,i
COc1ccc(OC)c(NC(=O)c2cccc(Cn3cc(Br)c([N+](=O)[O-])n3)c2)c1,-6%,-55%,u,-8%,6%,4.6µM*
CC(C)[C@H](NC(=O)OCc1ccccc1)C(=O)OCC(=O)N1CCN(c2ccc(F)cc2)CC1,-2%,-4%,i,-2%,-1%,u
C[C@@H]1CN([C@H](C)CO)C(=O)c2c(c3ccccc3n2C)-c2ccccc2CO[C@H]1CN(C)Cc1ccc(C(F)(F)F)cc1,u,x,u,18µM*,x,i
Cc1ccc(S(=O)(=O)Oc2ccccc2/C=C2\SC(=O)NC2=O)cc1,21µM*,-1%,i,-26%,2%,i
COc1ccc2c(c1OC)C(=O)N1c3ccccc3N=C(c3ccc([N+](=O)[O-])cc3)CC21 (centres undefined),-4%,-1%,i,-1%,0%,u
O=C1c2cc3ccccc3c(-c3ccccc3)c2C(=O)N1c1ccccn1,2%,-4%,i,1%,-2%,13µM*
N#CCc1ccc(OCCCN2CCC(C(O)(c3ccccc3)c3ccccc3)CC2)cc1,21µM*,x,u,u,x,18µM*
Cc1ccc(NC(=O)CNNC(=O)c2cccc([N+](=O)[O-])c2)cc1[N+](=O)[O-],-17%,6%,i,-9%,5%,i
FC(F)(F)c1nc2nc(Cl)c(Cl)nc2[nH]1,-17%,x,u,-20%,x,i
COc1ccc2oc(C(=O)Nc3ccccc3N3CCOCC3)c(C)c2c1,-7%,u,u,0%,4%,u
COCCNC(=S)N1CCN(c2cccc(C)c2C)CC1,-12%,-1%,i,-23%,11%,21µM*
COC(=O)C1=C(O)/C(=C\c2ccc(OCC(=O)Nc3ccc(OC)cc3)cc2)N=C1C,2%,15µM*,i,1%,u,u
SMILES,HT1080NT lethal,SW480 rerep,KB-3-1 tox,HT1080 IDH1KD tx,MCF10A rereplic,KB-V1 cytotox
Cc1ccc(-c2cc(C(=O)N/N=C/c3cccnc3)n[nH]2)o1,14%,-187%,i,26%,-6%,i
CC(Sc1nnc(-c2ccncc2)n1C)C(=O)NCC1CCCO1 (centres undefined),0%,u,i,-5%,-8%,i
COCCCNC(=O)c1c(N)n(/N=C/c2ccccn2)c2nc3ccccc3nc12,1%,u,i,15%,u,5.2µM*
O=C(NCCOC(=O)c1ccc(Cl)cc1)c1cccnc1,-5%,4%,i,-5%,3.7µM*,i
CCCn1c(NCc2ccco2)nc2ccccc21,1%,0%,i,-22%,3%,21µM*
Cc1csc(NC(=O)C2C3C=CC(O3)C2C(=O)O)n1 (centres undefined),0%,2%,i,-3%,7%,i
CC(C)(C)c1cc(C(=O)Nc2ccccc2)ccn1,0%,-6%,i,0%,4%,21µM*
CCCCn1c2ccc(C)cc2c2nnc(SCCN3CCCCC3)nc21,-11%,u,18µM*,-13%,4%,i
C=CCc1ccc(OCCOc2cccc3ccc(C)nc23)c(OC)c1,u,u,u,u,12µM*,u
CN(C)/C=C/C(=O)/C=C/c1ccc(Cl)cc1,12µM*,9%,i,u,u,i
O=C(NC1CCCCC1)c1cc(-n2cnnc2)ccc1Cl,18%,-5%,i,18%,-9%,i
Cc1ccc(-n2ncc3c2CCCC3NC(=O)CCn2ccnc2C)cc1C (centres undefined),4%,5%,x,1%,12%,x
COc1ccccc1NS(=O)(=O)c1cc(NC(=O)c2sccc2C)ccc1N1CCOCC1,-22%,11%,i,-28%,8%,i
CCOc1ccc(N2C(N)=NC(N)=NC2(C)C)cc1,u,-5%,u,10µM*,7.3µM*,i
Cc1cccc(C)c1NC(=O)Nc1nc(CN(C)C)cs1,u,x,i,16%,x,i
COCCCN1C(=O)C(CC(=O)NCc2cccc3ccccc23)CC(C(=O)N2CCCCCC2)=C1C (centres undefined),-2%,x,x,-8%,x,10µM*
